Results published in the supplement of paper PMC5919970.
Counter-ions that a name gives are not always drawn. In all, about 2,000 compounds were measured (“fractional viability relative to vehicle”: median about 0.91, lowest 2% from about 0.045 on). What follows is part of a selection rich in the lowest values, with near analogues and random picks from the rest.

Tested on: TYKNU
Test: fractional viability relative to vehicle; TYKNU is a high-grade serous ovarian cancer line; higher = less growth inhibition
Conditions: 72 h
Outline: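 TYKNU control cells or lentiCRISPRv2 knockout derivatives were plated at 500 cells per well in duplicate into drug-stamped 384-well plates holding a ~2100-compound library at 2 or 10 μM. Culture was in RPMI 1640 with 10% FBS at 37 °C in 5% CO2, with 72 h of drug treatment. Viability was measured by Cell Titer Glo luminescence, and the averaged duplicate treatment wells were normalised to duplicate control wells at the same plate position.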

[1] = 2uM, genotype: DNM1L knockout (sgDNM1L #1)
[2] = 2uM, genotype: sgCTRLA1 (non-targeting control)
[3] = 10uM, genotype: DNM1L knockout (sgDNM1L #1)
[4] = 10uM, genotype: sgCTRLA1 (non-targeting control)

Row | Compound | fractional viability [1] | fractional viability [2] | fractional viability [3] | fractional viability [4]
1 | Nc1cccc(S(=O)(=O)N2CCCN(S(=O)(=O)c3ccc4c(c3)OCCO4)CC2)c1 | 0.767 | 0.995 | 0.742 | 0.647
2 | NCCCCCNCC12CC3CC(CC(C3)C1)C2 [IEM 1754 dihydrobroMide] | 0.967 | 0.972 | 0.91 | 0.898
3 | CC(=O)Oc1cc2c(s1)CCN(C(C(=O)C1CC1)c1ccccc1F)C2 (configuration not stated) [Prasugrel] | 1.14 | 1.21 | 0.897 | 1.08
4 | C[C@@H]1COCCN1c1cc(C2([S@](C)(=N)=O)CC2)nc(-c2cc[nH]c3nccc2-3)n1 | 0.189 | 0.127 | 0.136 | 0.0834
5 | CCCCCCCCCCCCCCCCn1cc[n+](Cc2ccccc2)c1C | 0.134 | 0.104 | 0.0139 | 0.00629
6 | Cc1nn(C)c(COc2ccc(N3CCN(S(=O)(=O)N(C)C)CC3)cc2)c1-c1cccc2c(CCCOc3cccc4ccccc34)c(C(=O)O)n(CCN3CCOCC3)c12 | 0.762 | 0.94 | 0.644 | 0.518
7 | C[C@@H](Oc1cc(-c2cnn(C3CCNCC3)c2)cnc1N)c1c(Cl)ccc(F)c1Cl | 0.669 | 0.73 | 0.128 | 0.126
8 | CC[C@H]1[C@@H](O)[C@@H]2[C@H](CC[C@]3(C)[C@@H]([C@H](C)CCC(=O)O)CC[C@@H]23)[C@@]2(C)CC[C@@H](O)C[C@@H]12 [Obeticholic Acid] | 0.846 | 0.891 | 0.952 | 0.807
9 | CC(C)(C)C(=O)C(Oc1ccc(Cl)cc1)n1ccnc1 (configuration not stated) [Climbazole] | 0.805 | 1.06 | 0.641 | 0.924
10 | CC(C)(C)c1cc(C(=O)C(C#N)=NNc2cccc(Cl)c2)no1 | 0.783 | 0.936 | 0.57 | 0.583
11 | CCc1ccc(OCc2ccccc2C(=O)Nc2ccc3nc(C)cc(N)c3c2)cc1 | 0.117 | 0.166 | 0.0139 | 0.00672
12 | CCCC(=O)Nc1cccc(NC(=O)c2ccccc2Br)c1 | 1.11 | 1.19 | 0.939 | 1.21
13 | COc1cc2c(cc1OC)CN(CCc1ccc(NC(=O)c3cc(OC)c(OC)cc3NC(=O)c3cnc4ccccc4c3)cc1)CC2 [Tariquidar] | 0.769 | 1.05 | 0.158 | 0.555
14 | Cn1c(=O)cc(N2CCC[C@@H](N)C2)n(Cc2ccccc2C#N)c1=O [Alogliptin] | 0.928 | 0.995 | 0.894 | 1.03
15 | Cc1ncc([N+](=O)[O-])n1CC(O)CCl (configuration not stated) [Ornidazole] | 1.42 | 1.24 | 1.25 | 1.37
16 | CCOC(=O)c1ccc(N2NC(=O)C(=Cc3ccc([N+](=O)[O-])o3)C2=O)cc1 | 0.944 | 1.26 | 0.872 | 1.02
17 | O=C(N/N=C/c1ccc([N+](=O)[O-])o1)c1ccc(O)cc1 [Nifuroxazide] | 0.378 | 1.1 | 0.0463 | 0.0163
18 | NC(=O)N/N=C/c1ccc([N+](=O)[O-])o1 [Nitrofural] | 1.34 | 1.13 | 1.26 | 1.2
19 | CN(C)c1ccc(C(=C2C=CC(=[N+](C)C)C=C2)c2ccc(N(C)C)cc2)cc1 [Crystal Violet] | 0.133 | 0.121 | 0.0375 | 0.0133

Row | Compound | fractional viability [1] | fractional viability [2] | fractional viability [3] | fractional viability [4]
20 | O=c1[nH]c(=O)n(C2CC(O)C(CO)O2)cc1Br (configuration not stated) [Bromodeoxyuridine (BrdU)] | 0.823 | 0.962 | 0.859 | 0.64
21 | O=C(Nc1ccccc1-c1cn2c(CN3CCNCC3)csc2n1)c1cnc2ccccc2n1 | 0.608 | 0.845 | 0.0197 | 0.00961
22 | Cc1nc(-c2cccnc2)sc1C(=O)Nc1ccccc1-c1cn2c(CN3CCOCC3)csc2n1 | 0.821 | 0.932 | 0.858 | 0.78
23 | Cn1c2ccccc2c2c3c(c4c5ccccc5n(CCC#N)c4c21)CNC3=O | 0.64 | 1.01 | 0.671 | 0.79
24 | Cn1cncc1[C@@](N)(c1ccc(Cl)cc1)c1ccc2c(c1)c(-c1cccc(Cl)c1)cc(=O)n2C [Tipifarnib] | 0.472 | 0.64 | 0.272 | 0.366
25 | Cc1nnc(C(C)C)n1C1C[C@H]2CC[C@@H](C1)N2CC[C@H](NC(=O)C1CCC(F)(F)CC1)c1ccccc1 (stereo in doubt) [Maraviroc] | 0.973 | 1.15 | 0.873 | 1.03
26 | Cc1cc(-c2ncc(CC(=O)Nc3ccc(-c4cnccn4)cn3)cc2C)ccn1 | 0.863 | 1.1 | 0.665 | 0.746
27 | CC(C)c1onc(-c2c(Cl)cccc2Cl)c1COc1ccc(/C=C/c2cccc(C(=O)O)c2)c(Cl)c1 | 0.953 | 1.1 | 0.781 | 1.09
28 | c1ccc(Cn2c(-c3ccc(OC[C@H](C4CCNCC4)n4c(-c5ccccc5)nc5ccccc54)cc3)nc3ccccc32)cc1 [Deltarasin] | 0.887 | 0.966 | 0.0145 | 0.0132
29 | c1cc(-c2cnn3cc(-c4ccc(OCCN5CCCCC5)cc4)cnc23)ccn1 [Dorsomorphin (Compound C)] | 0.845 | 0.916 | 0.552 | 0.503
30 | C/C(=N\NC(=S)N1CCC1)c1ccccn1 | 0.171 | 0.137 | 0.225 | 0.167
31 | Fc1ccc2[nH]ccc2c1-c1nc(N2CCOCC2)c2sc(CN3CCN(CC4CC4)CC3)cc2n1 | 0.883 | 0.947 | 0.634 | 0.711
32 | O=C(NC1CCN(CCCCC2(C(=O)NCC(F)(F)F)c3ccccc3-c3ccccc32)CC1)c1ccccc1-c1ccc(C(F)(F)F)cc1 [Lomitapide Mesylate] | 0.573 | 0.79 | 0.0435 | 0.0328
33 | O=C(O)c1cc(=O)c2ccccc2o1 [Chromocarb] | 0.948 | 1.07 | 0.923 | 1.05
34 | CC(=O)c1cc2c(o1)C(=O)c1ccccc1C2=O [Napabucasin] | 0.0305 | 0.0196 | 0.018 | 0.0135
35 | O=C1c2ccccc2C(=O)c2c1ccc(O)c2O [Alizarin] | 0.834 | 1.1 | 0.8 | 1.06
36 | Cc1ccc(NC(=O)c2cccc(C(C)(C)C#N)c2)cc1Nc1ccc2ncn(C)c(=O)c2c1 | 0.244 | 0.283 | 0.27 | 0.31
37 | CN(C)Cc1cccc(N=C(c2ccccc2)c2c(O)[nH]c3cc(C(=O)N(C)C)ccc23)c1 | 1.01 | 0.843 | 0.588 | 0.574
38 | CCNC(=O)C#Cc1ccc2c(C(=Nc3ccc(CN(C)C)cc3)c3ccccc3)c(O)[nH]c2c1 | 0.122 | 0.0962 | 0.0494 | 0.0319
